PubChem BioAssay
Values without a mark were called inactive. A call without a number means that no potency is given here. For some of these results: Potency and affinity values are given separately. Active and inactive are the calls of the source. Unless noted, the rule behind the calls is not given here.

Legend:
[1] = antimalarial activity against Dd2 strain (AID 2302;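 active = growth inhibition above 50% at the single 2 µM test dose, taken to imply half-maximal potency below 2 µM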); details: P. falciparum Dd2 in RBCs, LDH growth readout, 72 h; at 2 µM; hits give high values
[2] = human hepatoma cell viability loss – ATP luminescence, cytotoxicity control for P. falciparum antimalarial project, primary screen (AID 2303;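 active = inhibition above 50%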); details: HepG2 viability, 24-48 h, at 10 µM, hits give high values
[3] = biological target: L-lactate dehydrogenase (Plasmodium falciparum (isolate CDC / Honduras)) (UniProt Q27743); assay: PfLDH activity inhibition – cell lysate, 3D7 strain, counter-screen for P. falciparum growth inhibition project (AID 2304); details: P. falciparum 3D7 crude extract, LDH APAD/NBT absorbance; at 2 µM; hits give high values
[4] = inhibition of 3D7 malaria parasite growth – strain 3D7 (AID 2306); details: P. falciparum 3D7 erythrocytic growth, LDH absorbance, 72 h; at 2 µM; hits give high values
[5] = biological target: Calcium-dependent protein kinase 1 (Plasmodium falciparum (isolate 3D7)) (UniProt P62344); assay: PfCDPK1 kinase inhibitors, biochemical, TCAMS library (AID 1159585; cut-off not given, nearly all actives have IC50 up to about 0.98 µM;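 note: inhibitors leave more ATP so luminescence rises with inhibition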); details: recombinant PfCDPK1, Kinase-Glo ATP depletion luminescence
[6] = biological target: Plasmodium falciparum protein kinase 6 (PK6, PF3D7_1337100) (UniProt Q8IDW1); assay: PfPK6 kinase inhibitors, biochemical, TCAMS library (AID 1159586); details: recombinant PfPK6, Kinase-Glo ATP depletion luminescence
[7] = biological target: Protein kinase 7 (PK7), Plasmodium falciparum 3D7 (PF3D7_0213400) (UniProt Q7YTF7); assay: inhibition of Plasmodium PK7 catalytic activity – biochemical, TCAMS antimalarial set, Kinase-Glo luminescence (AID 1159587); details: recombinant PfPK7, Kinase-Glo ATP depletion luminescence
[8] = biological target: Calcium-dependent protein kinase 4 (Plasmodium falciparum (isolate 3D7)) (UniProt Q8IBS5); assay: PfCDPK4 kinase inhibitors, biochemical, TCAMS library (AID 1159588; cut-off not given, nearly all actives have IC50 up to about 0.91 µM); details: recombinant PfCDPK4, Kinase-Glo ATP depletion luminescence
Calcium-dependent protein kinase 4 (Plasmodium falciparum (isolate 3D7)), sequence (Q8IBS5 whole entry, looked up): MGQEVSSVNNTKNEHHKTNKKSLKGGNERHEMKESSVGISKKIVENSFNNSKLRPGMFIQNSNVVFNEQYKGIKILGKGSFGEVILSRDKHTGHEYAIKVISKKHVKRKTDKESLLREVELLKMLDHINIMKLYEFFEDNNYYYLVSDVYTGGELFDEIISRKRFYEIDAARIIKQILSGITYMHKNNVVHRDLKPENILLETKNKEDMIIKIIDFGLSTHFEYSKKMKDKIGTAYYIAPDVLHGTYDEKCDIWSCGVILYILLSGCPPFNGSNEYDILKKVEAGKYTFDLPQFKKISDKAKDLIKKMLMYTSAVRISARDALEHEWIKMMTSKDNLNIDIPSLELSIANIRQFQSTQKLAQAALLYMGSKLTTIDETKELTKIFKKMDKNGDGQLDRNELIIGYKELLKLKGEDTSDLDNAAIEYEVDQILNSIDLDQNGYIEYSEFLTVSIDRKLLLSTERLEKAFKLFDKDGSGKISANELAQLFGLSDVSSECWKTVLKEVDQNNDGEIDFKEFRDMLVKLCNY

Protein kinase 7 (PK7), Plasmodium falciparum 3D7 (PF3D7_0213400), sequence (Q7YTF7 1-343): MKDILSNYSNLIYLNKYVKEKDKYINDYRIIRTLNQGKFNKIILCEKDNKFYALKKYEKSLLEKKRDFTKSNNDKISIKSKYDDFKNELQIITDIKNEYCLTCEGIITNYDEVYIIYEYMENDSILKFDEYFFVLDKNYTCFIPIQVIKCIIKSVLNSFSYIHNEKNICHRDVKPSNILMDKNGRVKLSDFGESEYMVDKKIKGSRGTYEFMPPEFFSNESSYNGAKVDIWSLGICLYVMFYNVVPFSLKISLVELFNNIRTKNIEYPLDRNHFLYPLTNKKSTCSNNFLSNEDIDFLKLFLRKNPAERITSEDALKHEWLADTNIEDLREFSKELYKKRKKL
Plasmodium falciparum protein kinase 6 (PK6, PF3D7_1337100), sequence (Q8IDW1 1-305): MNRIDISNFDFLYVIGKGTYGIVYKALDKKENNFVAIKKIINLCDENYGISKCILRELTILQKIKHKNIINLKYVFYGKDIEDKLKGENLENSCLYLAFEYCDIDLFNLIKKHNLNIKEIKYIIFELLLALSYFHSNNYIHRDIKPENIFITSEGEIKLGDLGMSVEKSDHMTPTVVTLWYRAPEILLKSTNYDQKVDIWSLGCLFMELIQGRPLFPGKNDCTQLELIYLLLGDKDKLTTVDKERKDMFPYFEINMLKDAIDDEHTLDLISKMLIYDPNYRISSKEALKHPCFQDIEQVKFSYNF
Calcium-dependent protein kinase 1 (Plasmodium falciparum (isolate 3D7)), sequence (P62344 whole entry, looked up): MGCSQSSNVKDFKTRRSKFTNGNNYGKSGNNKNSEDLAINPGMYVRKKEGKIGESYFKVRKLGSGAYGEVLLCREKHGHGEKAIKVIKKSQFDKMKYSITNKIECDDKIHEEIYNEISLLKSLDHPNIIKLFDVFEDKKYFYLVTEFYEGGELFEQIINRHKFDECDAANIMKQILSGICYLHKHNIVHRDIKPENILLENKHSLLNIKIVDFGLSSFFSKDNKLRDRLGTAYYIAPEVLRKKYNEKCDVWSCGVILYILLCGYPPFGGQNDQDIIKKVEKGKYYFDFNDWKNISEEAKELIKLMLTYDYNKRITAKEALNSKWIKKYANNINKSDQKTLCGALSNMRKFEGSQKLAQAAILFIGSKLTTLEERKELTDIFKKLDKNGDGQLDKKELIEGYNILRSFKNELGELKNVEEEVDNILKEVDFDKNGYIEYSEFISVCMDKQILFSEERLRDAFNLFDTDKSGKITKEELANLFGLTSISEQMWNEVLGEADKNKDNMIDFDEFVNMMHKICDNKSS
L-lactate dehydrogenase (Plasmodium falciparum (isolate CDC / Honduras)), sequence (Q27743 whole entry, looked up): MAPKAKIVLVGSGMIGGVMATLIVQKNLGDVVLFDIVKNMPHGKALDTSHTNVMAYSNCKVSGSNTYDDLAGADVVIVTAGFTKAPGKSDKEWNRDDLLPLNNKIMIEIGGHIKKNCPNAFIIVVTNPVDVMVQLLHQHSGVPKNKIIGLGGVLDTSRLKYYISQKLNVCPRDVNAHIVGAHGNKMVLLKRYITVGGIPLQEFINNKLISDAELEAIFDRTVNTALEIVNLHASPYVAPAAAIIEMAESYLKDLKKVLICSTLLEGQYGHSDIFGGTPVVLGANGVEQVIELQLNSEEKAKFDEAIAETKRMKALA

Structure (SMILES)	growth inhibition [1]	inhibition [2]	inhibition [3] [%]	growth inhibition [4]	outcome [5]	outcome [6]	outcome [7]	outcome [8]
O=C(NCc1cccs1)[C@H](Cc1ccccc1)Nc1ccnc(NCCc2ccccc2)n1	59% (active)	-1%	-2	85% (active)	inactive	inactive	inactive	inactive
CCC1(c2ccccc2)N=C(N)N(CCCc2ccccc2)C1=O (stereo not drawn)	96% (active)	17%	1	90% (active)	inactive	inactive	inactive	inactive
O=C(/C=C/c1ccccc1Cl)Nc1ccc(Br)c(OCCN2CCN(CCN3CCOCC3)CC2)c1	91% (active)	22%	-3	98% (active)	inactive	inactive	inactive	inactive
Cn1cncc1C(=O)Nc1cccc(-c2cccc(-c3nc4ccc(C(F)(F)F)cc4[nH]3)c2)c1	99% (active)	38%	0	103% (active)	inactive	inactive	inactive	inactive
CCOc1ccc(-c2nonc2NC(=O)c2ccc(Cl)cc2)cc1OCC	47%	28%	-2	94% (active)	inactive	inactive	inactive	inactive
Cc1cc(NC2CCCC2)nc(Nc2ccccc2)n1	75% (active)	26%	0	100% (active)	inactive	inactive	inactive	inactive
Fc1cc(Cl)ccc1Nc1ccnc2cc(I)ccc12	10%	11%	-1	90% (active)	inactive	inactive	inactive	inactive
CC(C)(C)c1ccc(OC(=O)c2ccc(NC(=O)N[C@@H](Cc3ccc(O)cc3)C(=O)NC3CCN(Cc4ccc(O)cc4)C3)cc2)cc1 (stereo partly drawn)	67% (active)	0%	-3	92% (active)	inactive	inactive	inactive	inactive
CCN(CC)CCCC(C)Nc1ccnc2ccc(OC)cc12 (stereo not drawn)	-3%	7%	-2	102% (active)	inactive	inactive	inactive	inactive
NC(=O)c1cccc(Nc2nccc(Nc3ccc4[nH]c(-c5ccccc5)cc4c3)n2)c1	98% (active)	28%	-2	101% (active)	inactive	inactive	inactive	inactive
COc1ccc2nccc([C@@H](O)CN3CCC(NC(=O)c4cccc(C(=O)c5ccccc5)c4)CC3)c2c1	99% (active)	13%	2	99% (active)	inactive	inactive	inactive	inactive
CCCOc1ccc(C(=O)Nc2nonc2-c2ccc(OC)c(OC)c2)cc1	97% (active)	-9%	5	99% (active)	inactive	inactive	inactive	inactive
CC(C)Cc1nc(N2CCOCC2)c2nnn(Cc3ccccc3)c2n1	76% (active)	7%	-2	98% (active)	inactive	inactive	inactive	inactive
Cc1cc(NS(=O)(=O)c2cccc(C(C)N3CCC(N4CCCC4)CC3)c2)ccc1C(C)C (stereo not drawn)	53% (active)	30%	-2	100% (active)	inactive	inactive	inactive	inactive
CC(C)(C)n1nnnc1C(c1cccnc1)N(Cc1ccccc1)Cc1ccc(Cl)cc1 (stereo not drawn)	17%	0%	-1	96% (active)	inactive	inactive	inactive	inactive
O=S(=O)(c1c(Cl)cc(Cl)cc1Cl)N1CCCCC(c2ccc(C(F)(F)F)cc2)=N1	99% (active)	6%	-5	98% (active)	inactive	inactive	inactive	inactive
Cc1cc(C)c2oc(-c3cccc(NC(=O)c4ccc([N+](=O)[O-])o4)c3C)nc2c1	67% (active)	-1%	0	90% (active)	inactive	inactive	inactive	inactive
CC(C)c1ccc(NC(=O)c2ccc(C(=O)NC3CCN(CC4CCCCC4)CC3)cc2)cc1	5%	34%	-2	98% (active)	inactive	inactive	inactive	inactive
c1cc(CN2CCN(c3ccncc3)CC2)cc(-c2cccc(-c3nc4ccccc4[nH]3)c2)c1	98% (active)	35%	3	102% (active)	inactive	inactive	inactive	inactive
CNCCNCc1ccc(-c2ccc(-c3nc4c(C)cccc4[nH]3)s2)cc1	26%	16%	5	97% (active)	inactive	inactive	inactive	inactive
O=C(/C=C/c1ccc(Cl)c(Cl)c1)NCCCCCN1CCC(NC(=O)Nc2cc(F)ccc2F)CC1	22%	78% (active)	3	98% (active)	inactive	inactive	inactive	inactive

Structure (SMILES)	growth inhibition [1]	inhibition [2]	inhibition [3] [%]	growth inhibition [4]	outcome [5]	outcome [6]	outcome [7]	outcome [8]
O=C(Nc1ccc(OC2CCN(Cc3ccc(F)cc3)C2)cc1)c1ccco1 (stereo not drawn)	69% (active)	-3%	-1	88% (active)	inactive	inactive	inactive	inactive
CCc1c(C)nc(-n2nc(C)cc2NC(=O)CCc2ccccc2)[nH]c1=O	97% (active)	48%	-1	97% (active)	inactive	inactive	inactive	inactive
c1cncc(Oc2ccc(Nc3ccnc4cc(-c5cccc(CN6CCCCC6)c5)ccc34)cc2)c1	100% (active)	33%	4	101% (active)	inactive	inactive	inactive	inactive
C#CCOc1ccc2ccccc2c1CNCCCCCCNCc1c(OCC#C)ccc2ccccc12	98% (active)	100% (active)	-3	100% (active)	inactive	inactive	inactive	inactive
CC(CCc1ccccc1)NCC(O)c1ccc2c3c(cccc13)C(=O)N2C (stereo not drawn)	57% (active)	37%	-2	99% (active)	inactive	inactive	inactive	inactive
CN(C)CC(O)C(c1ccccc1)c1cccc(Br)c1 (stereo not drawn)	9%	22%	-8	98% (active)	inactive	inactive	inactive	inactive
Cc1c(Br)cc2[nH]c(-c3ccc(C(=O)NC4CCN(Cc5ccccc5)CC4)cc3)nc2c1C	98% (active)	4%	1	102% (active)	inactive	inactive	inactive	inactive
COc1ccc2nccc(NN=Cc3ccc(Cl)cc3)c2c1	72% (active)	9%	-1	101% (active)	inactive	inactive	inactive	inactive
COc1ccc(CNCCc2cccs2)cc1-c1ccc(S(=O)(=O)NCCN2CCCC2)cc1	30%	30%	4	99% (active)	inactive	inactive	inactive	inactive
CN(C(=O)/C=C/c1cc(C(F)(F)F)ccc1F)C1CCN(CCCCCNC(=O)/C=C/c2ccc(Cl)c(Cl)c2)C1 (stereo not drawn)	1%	16%	-3	93% (active)	inactive	inactive	inactive	inactive
Cc1ccc(Cc2c(C)nc3nc(N)nc(N)c3c2C)cc1	1%	60% (active)	5	93% (active)	inactive	inactive	inactive	inactive
Cc1ccc(CCC(C)NCC(O)c2cccc(C(F)(F)F)c2)cc1 (stereo not drawn)	98% (active)	-17%	4	99% (active)	inactive	inactive	inactive	inactive
COc1cc2c(cc1N1CCN(C)CC1)N(C(=O)Nc1ccc(-c3ccncc3)c(Cl)c1Cl)CC2	4%	10%	-6	102% (active)	inactive	inactive	inactive	inactive
Cc1ccc2[nH]c3ccccc3c(=O)c2c1	74% (active)	-4%	-1	93% (active)	inactive	inactive	inactive	inactive
CCOc1ccc(-c2noc(-c3c[nH]c4ccccc4c3=O)n2)cc1	93% (active)	-7%	-3	99% (active)	inactive	inactive	inactive	inactive
CC(C)(C)CC(C)(C)c1ccc(O)c(C(=O)Nc2ccc([N+](=O)[O-])cc2)c1	99% (active)	80% (active)	5	97% (active)	inactive	inactive	inactive	inactive
CC(C)COc1ccc(Cl)cc1Cc1nc(-c2nc3ccc(CN(C)C)cc3[nH]2)co1	87% (active)	14%	5	97% (active)	inactive	inactive	inactive	inactive
C#CC[C@@H](NC(N)=O)C(=O)O	0%	1%	-2	97% (active)	inactive	inactive	inactive	inactive
COc1ccccc1-n1c(SCC(=O)Nc2ccccc2F)nc2cccnc21	88% (active)	-21%	0	96% (active)	inactive	inactive	inactive	inactive
CN1CCN(c2ccnc3ccc(NC(=O)Nc4ccc(Br)cc4)cc23)CC1	99% (active)	12%	-5	101% (active)	inactive	inactive	inactive	inactive
